Results published in PubChem BioAssay (Tox21).
Results filed as inconclusive are left out. A number with no mark means an inactive call. Active and inactive are the calls of the source. Calls come from the whole dose curve; as a rule, active = well fitted cell-killing curve with a large enough effect in the repeat runs; inconclusive = weak or mixed curves, or effect the other way; inactive = no such curve, though single readings can be large or run the other way.

Assay: qHTS assay to identify small molecule agonists of the RXR signaling pathway - cell viability counter screen (AID 1159529); note: nearly all actives have a fitted effect of over 50% in size
Conditions: RXR-alpha-bla HEK293T viability, CellTiter-Glo, 16 h; series mostly up to 76.8 µM; activity change, negative = cytotoxicity: at the top concentration
Description: National Center for Advancing Translational Sciences [NCATS]
NIH Chemical Genomics Center [NCGC]
U.S. Environmental Protection Agency [EPA]
National Institutes of Environmental Health Sciences [NIEHS]
National Toxicology Program [NTP]
U.S. Food and Drug Administration [FDA]
The Retinoid X receptor (RXR), a nuclear hormone receptor expressed in liver, spleen, placenta, epidermis, central nervous system. These receptors are able to form homo and heterodimers with other nuclear receptors and due to this heterodimerizing ability, RXR functions as master regulators producing diverse physiological effects. Three subtypes of RXR exist; alpha, beta and gamma. Retinoid X receptor alpha (RXR-alpha) has potential roles in metabolic signaling pathways, skin alopecia, dermal cysts, cardiac development, insulin sensitization etc. Therefore screening environmental chemicals on RXR-alpha signaling can be used for the studies focused on such therapeutic applications. For quantification of RXR-alpha ligands signaling, GeneBLAzer RXR alpha-UAS-bla HEK 293T (Life Technologies, Carlsbad, CA) cells containing a beta-lactamase reporter-gene under control of Retinoid X receptor-alpha response element were used to screen Tox21 10K library. The cytotoxicity of the Tox21 compound library against the RXR-alpha HEK 293T cell line was tested in parallel by measuring cell viability using CellTiter-Glo assay (Promega Corporation, Madison, WI) in the same wells.
Tox21 Assay Protocol Summary:
RXR-alpha HEK 293T cells were dispensed at 2,000 cells/6 uL of assay medium containing 2% charcoal-stripped FBS using a Multidrop Combi (ThermoFisher Scientific, Waltham, MA) dispenser. The assay was performed in black wall/clear-bottom 1536-well plates (Greiner Bio-One North America Inc. Monroe, NC). Tetraoctyl ammonium bromide was used as a positive control in the cytotoxicity screen. After the assay plates were incubated at 37 C and 5% CO2 for 5 hr, 23 nL of compounds dissolved in DMSO, positive control or DMSO only were transferred to the assay plate by a Pintool station (Kalypsys, San Diego, CA). The assay plates were incubated at 37 C and 5% CO2 for 16 hr. One uL of LiveBLAzer B/G FRET substrate (Life Technologies) was added using a Flying Reagent Dispenser (FRD) (Aurora Discovery, San Diego, CA) and the plates were incubated at room temperature for 2 hr. Fluorescence intensity (405 nm excitation, 460/530 nm emission) was measured using an Envision plate reader (PerkinElmer, Shelton, CT). For cytotoxicity, 4 uL/well of CellTiter-Glo reagent was added into the assay plates using an FRD. After 30 min incubation at room temperature, the luminescence intensity was measured using a ViewLux plate reader (PerkinElmer).
% is set by controls: 0 for no effect and ±100 for the full control effect; potency is the fitted concentration of half-maximal effect.

Compared with `CCC(C)c1cccc(C(C)CC)c1O` (stereo not given), `CCOC(=O)Cc1ccccc1` is higher in “activity change, negative = cytotoxicity” value: -15.2% for the first, 8.37% for the second.

First: CC(=O)[O-].CC(=O)[O-].O.O.[Zn+2]
Second: COP(=O)(OC)Oc1ccc([N+](=O)[O-])cc1
The “activity change, negative = cytotoxicity” value of the first is lower: -0.575% for the first, 14.3% for the second.

Going from `NC(=O)C(Cl)Cl` to `O=P(Cl)(Cl)Cl`, the “activity change, negative = cytotoxicity” value rises from -5.77% to -0.144%.

Compared with `c1ccc2c(c1)cc1ccc3cccc4ccc2c1c34`, `Cc1cc2c3c(c1)C(c1ccccc1)=N[C@@H](NC(=O)c1ccncc1)C(=O)N3CC2` is higher in “activity change, negative = cytotoxicity” value: -16.1% for the first, -12.6% for the second.

Going from `O=C(NC(=O)c1ccccc1Cl)Nc1ccc(OC(F)(F)F)cc1` to `O=C(Cl)c1ccccc1F`, the “activity change, negative = cytotoxicity” value rises from -1.97% to 2.92%.

Going from `COP(=S)(OC)Oc1ccc([N+](=O)[O-])c(C)c1` to `O=[N+]([O-])c1ccccc1-c1ccccc1`, the “activity change, negative = cytotoxicity” value falls from -0.915% to -2.37%.

First: CCCCON=O
Second: CCCN
The “activity change, negative = cytotoxicity” value of the first is lower: 8.51% for the first, 10.6% for the second.

Compared with `COP(=O)(OC)O/C(=C\Cl)c1cc(Cl)c(Cl)cc1Cl`, `Cc1nn(-c2cc(NS(C)(=O)=O)c(Cl)cc2Cl)c(=O)n1C(F)F` is higher in “activity change, negative = cytotoxicity” value: -14.5% for the first, 0.985% for the second.

First: CNC(=O)CSP(=O)(OC)OC
Second: COCCC#N
The “activity change, negative = cytotoxicity” value of the first is higher: 0.776% for the first, -3.51% for the second.

Compared with `CCOP(=O)(Sc1ccccc1)Sc1ccccc1`, `c1csc(-c2ccc(-c3cccs3)s2)c1` is lower in “activity change, negative = cytotoxicity” value: -8.08% for the first, -10.7% for the second.

Going from `C#CC1(O)CCCCC1` to `CC1(C)[C@H](/C=C2\CCSC2=O)[C@@H]1C(=O)OCc1coc(Cc2ccccc2)c1`, the “activity change, negative = cytotoxicity” value rises from -3.53% to 11.2%.

Going from `C1=CCC=C1` to `ClSC(Cl)(Cl)Cl`, the “activity change, negative = cytotoxicity” value falls from 2.11% to 1.03%.

For `[O-][Cl+3]([O-])([O-])O`, the “activity change, negative = cytotoxicity” value was 18.2%.

With `Oc1cccc(Cl)c1Cl` the Potency was 49.2 µM (active).
In the case of `CN(C)c1ccc(N)cc1`, the Potency is reported as 42.6 µM (active).
For `CCCCCCCCCCCCCCn1cc[n+](C)c1`, the Potency was 19.5 µM (active).
With `CC(O)C(=O)[O][Hg][c]1ccccc1` (stereo not given) the Potency was 1.95 µM (active).
With `O=[N+]([O-])c1cc(C(F)(F)F)c(Cl)c([N+](=O)[O-])c1Nc1ncc(C(F)(F)F)cc1Cl` the Potency was 7.76 µM (active).
In the case of `[F][Sn]([c]1ccccc1)([c]1ccccc1)[c]1ccccc1`, the Potency is reported as 0.692 µM (active).
In the case of `FC(F)C(F)(F)OCC(Cn1cncn1)c1ccc(Cl)cc1Cl` (stereo not given), the Potency is reported as 48.7 µM (active).

First: CC(Cc1ccc(O)cc1)NCC(O)c1cc(O)cc(O)c1 (stereo not given)
Second: CC(C)NCC(O)c1ccccc1Cl (stereo not given)
The “activity change, negative = cytotoxicity” value of the first is higher: 3.93% [at 35.3 µM] for the first, -4.3% [at 35.3 µM] for the second.

First: CNC(C)(C)Cc1ccccc1
Second: CC(Cc1ccccc1)N(C)Cc1ccco1 (stereo not given)
The “activity change, negative = cytotoxicity” value of the first is lower: -2.69% [at 35.3 µM] for the first, 7.58% [at 35.3 µM] for the second.

Going from `CCCCN(CCCC)C(=S)[S-].CCCCN(CCCC)C(=S)[S-].[Ni+2]` to `O=C(O)CCCCCCNC1c2ccccc2CCc2ccccc21`, the “activity change, negative = cytotoxicity” value rises from -6.24% [at 35.3 µM] to 0.53% [at 35.3 µM].

`Cc1ccc2cc3c(ccc4ccccc43)c3c2c1CC3` and `O=C(N[C@@H]1N=C(c2ccccc2F)c2cccc3c2N(CC3)C1=O)c1cc2ccccc2[nH]1` are the same in “activity change, negative = cytotoxicity” value: -17.7% [at 35.3 µM] for the first, -17.7% [at 35.3 µM] for the second.
